# Laboratory results as given in the supplement of paper PMC9694430.
# Key:
# Test in all cases: thermal shift delta Tm vs DMSO control; higher = stronger stabilization (binding)
# Settings in all cases: 12.5 µM; protein concentration 2 µM
# LOC_OS01G01410-cb001 = test system: LOC_OS01G01410-cb001
# Summary of the method: (§1)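 Purified, E. coli-expressed rice kinase domain constructs were tested by differential scanning fluorimetry in 96-well plates: 19.5 μl of 2 μM kinase in 100 mM potassium phosphate pH 7.5, 150 mM NaCl, 10% glycerol, 5 × SYPRO Orange, plus compound in DMSO. Fluorescence was read from 25°C to 95°C at 0.05°C/s. Melting temperatures came from Boltzmann fits, and the shift is the triplicate mean relative to protein with DMSO alone.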
# LOC_OS01G02750-cb003 = test system: LOC_OS01G02750-cb003
# Summary of the method: as §1
# LOC_OS01G10900-cb004 = test system: LOC_OS01G10900-cb004
# Summary of the method: as §1
# LOC_OS01G13800-cb001 = test system: LOC_OS01G13800-cb001
# Summary of the method: as §1
# LOC_OS01G14860-cb001 = test system: LOC_OS01G14860-cb001
# Summary of the method: as §1
# LOC_OS01G21960-cb002 = test system: LOC_OS01G21960-cb002
# Summary of the method: as §1
# LOC_OS01G39600-cb002 = test system: LOC_OS01G39600-cb002
# Summary of the method: as §1
# LOC_OS01G48390-cb002 = test system: LOC_OS01G48390-cb002
# Summary of the method: as §1
# LOC_OS01G51400-cb002 = test system: LOC_OS01G51400-cb002
# Summary of the method: as §1
# LOC_OS01G52050-cb004 = test system: T1, LOC_OS01G52050-cb004
# T1 sequence (whole entry): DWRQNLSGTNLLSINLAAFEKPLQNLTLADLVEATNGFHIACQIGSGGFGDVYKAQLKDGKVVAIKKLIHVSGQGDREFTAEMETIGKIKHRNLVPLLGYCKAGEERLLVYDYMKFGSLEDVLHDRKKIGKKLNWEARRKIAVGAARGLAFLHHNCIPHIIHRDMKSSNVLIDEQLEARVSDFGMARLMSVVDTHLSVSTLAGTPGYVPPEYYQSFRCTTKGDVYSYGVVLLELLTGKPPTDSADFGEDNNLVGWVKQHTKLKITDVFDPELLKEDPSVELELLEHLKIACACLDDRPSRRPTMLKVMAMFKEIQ
# Summary of the method: as §1
SMILES,thermal shift delta Tm (LOC_OS01G01410-cb001) [°C],thermal shift delta Tm (LOC_OS01G02750-cb003) [°C],thermal shift delta Tm (LOC_OS01G10900-cb004) [°C],thermal shift delta Tm (LOC_OS01G13800-cb001) [°C],thermal shift delta Tm (LOC_OS01G14860-cb001) [°C],thermal shift delta Tm (LOC_OS01G21960-cb002) [°C],thermal shift delta Tm (LOC_OS01G39600-cb002) [°C],thermal shift delta Tm (LOC_OS01G48390-cb002) [°C],thermal shift delta Tm (LOC_OS01G51400-cb002) [°C],thermal shift delta Tm (LOC_OS01G52050-cb004) [°C]
CCCCCCCCCC(=O)CC(O)S(=O)(=O)O (stereo not given) [Sodium Houttuyfonate],0.56,-0.18,3.08,0.69,0.44,0.8,-0.35,0.2,0.12,0.07
CC(C)Oc1ccc(-c2nn([C@@H](C)c3oc4ccc(F)cc4c(=O)c3-c3cccc(F)c3)c3ncnc(N)c23)cc1F,0.45,1.4,0.72,0.18,0.59,0.77,-0.2,1.45,0.32,0.73
Cc1cc(Nc2cc(CN3CCOCC3)c3nc(C)c(Cc4ccc(Cl)cc4F)n3n2)n[nH]1,2.97,3.19,1.89,-0.62,7.26,2.02,2.41,5.72,-0.5,1.05
O=C(Nc1ccc(OC(F)(F)F)cc1)c1sccc1NCc1ccnc2ccccc12,1.17,2.66,0.51,0.57,0.78,0.12,1.45,1,0.94,3.68
Oc1c2ccccc2c2c3c(cccc13)N=N2,3.59,5.55,3.61,0.39,2.06,2.7,1.16,5.42,0.42,7.57
C=CC(=O)Nc1cccc(Oc2nc(Nc3ccc(N4CCN(C)CC4)cc3)nc3ccsc23)c1,2.67,1.02,2.04,0.55,0.91,1.61,0.15,1.38,0.79,1.94
"Cc1[nH]c(/C=C2\C(=O)Nc3ccccc32)c(C)c1CCC(=O)O [Orantinib (TSU-68, SU6668)]",4.79,1.43,0.18,0.08,1.9,2.76,6.8,1.34,0.2,3.61
COc1ccc(-c2ccc3ncc4c(c3c2)n(-c2ccc(N3CCNCC3)c(C(F)(F)F)c2)c(=O)n4C)cn1,1.5,2.95,0.97,0.05,2.59,2.58,0.22,0.42,-0.17,4.2
N#Cc1ccc2[nH]c(O)c(-c3ccc(CN4CCOCC4)cn3)c2c1,0.79,1.84,0.41,-0.53,6.12,0.79,1.95,1.33,0.34,0.44
CN(C[C@@H]1COCCO1)S(=O)(=O)Nc1ccc2ccc3ncc(-c4cnn(C)c4)cc3c(=O)c2c1,2.9,3.39,1.59,-0.75,0.52,1.85,2.41,0.37,0.29,10.3
"Cc1cc(Nc2ncnc3ccc(NC4=NC(C)(C)CO4)cc23)ccc1Oc1ccn2ncnc2c1 [Irbinitinib (ARRY-380, ONT-380)]",0.46,-5.11,0.3,-0.06,-1.49,-0.98,-4.96,-0.78,-3.07,1.03
Cn1cc(-c2ccc(F)c(C(F)(F)F)c2)nc1C1CCN(c2ncnc3[nH]ncc23)CC1,0.43,0.52,0.51,0.16,1.8,0.54,0.71,0.47,-0.2,0.39
Cc1n[nH]c2ncc(C(=O)N3CCC[C@H]3c3ccc(Cl)cc3)cc12,0.63,0.98,0.41,0.18,4.68,0.38,0.88,0.19,0.21,3.46
CC(C)(O)CC(=O)NCCn1ccc2ncnc(Nc3ccc(Oc4cccc(C(F)(F)F)c4)c(Cl)c3)c21,1.78,3.42,1.92,0.44,1.32,1.64,3.99,2.26,1.72,4.47
O=c1sn(-c2cccc3ccccc23)c(=O)n1Cc1ccccc1 [Tideglusib],0.61,-1.04,-0.23,0.16,0.15,0.39,1.37,0.44,0.24,0.37
C[C@@H](NC(=O)c1ncnc(N)c1Cl)c1ncc(C(=O)Nc2cc(C(F)(F)F)c(Cl)cn2)s1,1.26,1.15,2.82,-0.27,0.84,0.73,-1.6,2.52,0.56,0.43
Cc1cnc(NC(=O)Nc2cc(Br)c(C)cc2OC[C@@H]2CNCCO2)cn1,0.41,0.39,0.37,-0.12,0.81,0.58,0.24,1.82,0.02,2.33
COC(=O)N[C@@H](C)CNc1nccc(-c2cn(C(C)C)nc2-c2cc(Cl)cc(NS(C)(=O)=O)c2F)n1 [Encorafenib (LGX818)],0.41,0.83,0.1,-0.12,5.56,0.28,0.05,0.2,0.1,0.5
Oc1cc(CNC(=S)/C=C/c2cc(O)c(O)c(Br)c2)cc(O)c1O,4.72,1.04,-0.23,4.09,2.93,5.85,0.87,0.74,1.58,1.78

SMILES,thermal shift delta Tm (LOC_OS01G01410-cb001) [°C],thermal shift delta Tm (LOC_OS01G02750-cb003) [°C],thermal shift delta Tm (LOC_OS01G10900-cb004) [°C],thermal shift delta Tm (LOC_OS01G13800-cb001) [°C],thermal shift delta Tm (LOC_OS01G14860-cb001) [°C],thermal shift delta Tm (LOC_OS01G21960-cb002) [°C],thermal shift delta Tm (LOC_OS01G39600-cb002) [°C],thermal shift delta Tm (LOC_OS01G48390-cb002) [°C],thermal shift delta Tm (LOC_OS01G51400-cb002) [°C],thermal shift delta Tm (LOC_OS01G52050-cb004) [°C]
Cc1ncc(CO)c(CO)c1O [Pyridoxine],-0.03,0.64,0.29,-0.11,0.24,0.13,-0.13,0.22,0.06,4.05
Cc1[nH]c(/C=C2\C(=O)Nc3ccc(S(=O)(=O)N(C)c4cccc(Cl)c4)cc32)c(C)c1C(=O)N1CCN(C)CC1,1.44,2.62,0.43,0.07,0.57,0.44,-0.1,0.18,0.14,1.01
CN(C)CCOc1ccc(-c2nc(-c3ccncc3)c(-c3ccc4c(c3)CC/C4=N\O)[nH]2)cc1,1.77,0.07,3.19,0.05,0.42,-0.07,0.16,1.16,0.46,0.22
C=CC(=O)N1CCN(CCCn2c(=O)c(-c3c(Cl)c(OC)cc(OC)c3Cl)cc3cnc(NC)nc32)CC1,0.19,0.26,0.4,-0.37,0.42,0.28,0.11,0.23,0.12,0.46
CCn1c2ccccc2c2cc(Nc3ccnc(NCCCN4CCOCC4)n3)ccc21,-0.05,-0.06,0.59,-0.29,0.53,0.58,-0.04,0.62,0.13,0.07
Cc1[nH]c(/C=C2\C(=O)Nc3ccc(S(=O)(=O)Cc4c(Cl)cccc4Cl)cc32)c(C)c1C(=O)N1CCC[C@@H]1CN1CCCC1,1.92,1.5,0.36,0.4,0.57,0.17,3.39,0.38,-0.1,0.18
COc1cccc(-c2cc(=O)c3ccccc3o2)c1N,1.2,0.8,-0.05,0.1,0.1,-0.03,0.91,-0.01,0.02,0.01
CN(C)Cc1cccc(N/C(=C2\C(=O)Nc3cc(C(N)=O)ccc32)c2ccccc2)c1,-0.11,0.69,1.98,-0.09,0.65,0.45,0.07,0.48,0.08,0.86
O=c1c(O)c(-c2ccc(O)c(O)c2)oc2cc(O)cc(O)c12 [Quercetin],3.05,7.25,1.68,1.97,3.55,3.4,6.51,2.95,1.5,6.25
COc1ccc(COc2ccc(Cc3cnc(N)nc3N)cc2OC)cc1,-0.12,1.12,2.07,0.44,0.12,0.25,0.89,-0.01,0.2,0.04
COc1ccc(S(=O)(=O)N(CCO)c2ccccc2CN(C)C/C=C/c2ccc(Cl)cc2)cc1 [KN-93 Phosphate],0.65,0.92,0.7,-0.08,0.51,0.96,-0.38,0.66,0.28,0.47
CO[C@H]1C[C@@H]2CC[C@@H](C)[C@@](O)(O2)C(=O)C(=O)N2CCCC[C@H]2C(=O)O[C@H]([C@H](C)C[C@@H]2CC[C@@H](OCCO)[C@H](OC)C2)CC(=O)[C@H](C)/C=C(\C)[C@@H](O)[C@@H](OC)C(=O)[C@H](C)C[C@H](C)/C=C/C=C/C=C/1C [Everolimus (RAD001)],1.13,-1.72,0.03,0.16,-0.41,0.16,0.54,0.33,-0.03,0.35
CN1CCN(c2ccc(-c3ccncc3-c3cc(F)c(O)c(F)c3)cc2)CC1,0.42,0.81,-0.45,0.02,0.46,0.1,-0.43,-0.15,0.11,0.14
COc1cc(OC)cc(N(CCNC(C)C)c2ccc3ncc(-c4cnn(C)c4)nc3c2)c1,0.55,1.27,0.16,0.03,0.57,0.2,1.11,2.48,0.26,2.05
CC(C)(C)S(=O)(=O)c1ccc2nccc(Nc3n[nH]c4ccc(F)cc34)c2c1,0.34,1.74,0.48,-0.44,0.3,0.28,1.01,1.31,0.33,0.16
C[C@H](NC(=O)/C(C#N)=C/c1cccc(Br)n1)c1ccccc1,-1.2,-2.27,-0.05,-0.79,-1.13,-0.08,-1.71,0.12,-1,-1.36
O=C(c1ccc(Nc2nccc(-c3cc4ccccc4s3)n2)cc1)N1CCC(N2CCCC2)CC1 [IKK-16 (IKK Inhibitor VII)],2.52,2.69,4.53,-0.34,5.72,2.79,8.28,1.72,-0.14,4.5
COc1cc(OC)c(/C=C/S(=O)(=O)Cc2ccc(OC)c(NCC(=O)O)c2)c(OC)c1,0.51,1.22,0.58,0.83,0.27,0.96,-0.03,0.33,0.1,0.51
